Bioassay records: PubChem, Center for Chemical Genomics, University of Michigan
Compounds with a hit are over-represented: about 0.86% of the library has one in this group of screens.
CDC25B CDK2 inh: human CDC25B-CDK2/CyclinA binding inhibition; 94,000 compounds, 0.72% hits; HTRF CDC25B-CDK2/CyclinA binding, anti-His/anti-Flag; hits give high values; AID 1259370; z-score (test concentration not listed); P30305+P24941; in the data active = z-score above about 3.2
TAR Tat displ: HIV-1 TAR-Tat binding disruption; z-score (concentration not given with the values); 100,000 compounds, 0.6% hits; HIV-1 TAR RNA, Tat peptide displacement FRET; hits give high values; AID 1259389; active = z-score of 3 or more in at least 2 runs
Hits are given with their value; – = inactive; · = no result shown.

SMILES	CDC25B CDK2 inh	TAR Tat displ
O=C(NC1CC1)c1cc(-c2cccnc2)n[nH]1	·	–
CCn1nc(C)c(CCNC(=O)CCc2c(C)nn3cnnc3c2C)c1C	·	–
COc1cccc(C2CC(=O)N3CN(c4ccccc4F)CSC3=C2C#N)c1OC (stereo not drawn)	4.2	–
CCOc1ccc(CNc2nc3nc(C)cc(C)n3n2)cc1	–	–
O=C(Nc1cccc(O)c1)c1cccc(N2C(=O)c3cccc([N+](=O)[O-])c3C2=O)c1	5.1	·
Cn1cnc2cc(Nc3nnc(-c4ccc(Cl)cc4)c4ccccc34)ccc21	–	·
CCc1nnc2sc(NC(=O)c3ccco3)nn12	–	–
Cc1csc(NC(=O)C2CCCN(c3ncnc4c3nc3n4CCCCC3)C2)n1 (stereo not drawn)	·	–
CCOC(=O)N1CCc2c(sc3c2C(=O)NC(c2cccc(Br)c2)N3)C1 (stereo not drawn)	6.37	–
CCOc1ccc(C2CC(=O)N3CN(C)CSC3=C2C#N)cc1OC (stereo not drawn)	3.64	–
CC1(C)C(=O)Nc2ccc(S(=O)(=O)NCCN3CCN(c4ccccc4F)CC3)cc21	·	–
CSc1ccc(CCNc2ncnc3c2nc2n3CCCCC2)cc1	·	–
COc1ccc(C2CC(=O)N3CN(CCc4ccccc4)CSC3=C2C#N)cc1OC (stereo not drawn)	–	–
CC(Sc1nc2c(c(=O)[nH]1)CCCC2)C(=O)Nc1ccc(F)cc1 (stereo not drawn)	–	–
CC1=C(c2ccccc2)S(=O)(=O)NC1=NCCCN1CCN(c2cc(C)ccc2C)CC1	13	–
CSc1nc(C)cc(Nc2ccc(N3CCC(C)CC3)cc2)n1	–	–
Cn1c(SCC(=O)Nc2ccc3[nH]c(=O)[nH]c3c2)nnc1-c1ccccc1	–	–
COc1ccc(C(=O)c2cnc3ccc(OC)cc3c2S(=O)(=O)c2ccc(OC)cc2)cc1	–	–
Cn1c(C(=O)NCc2ccccn2)cc2c(=O)n3ccccc3nc21	–	·
Nc1cccc(/C=C/c2nc3ccc(N)cc3[nH]2)c1	12	–
Cc1cc(S(=O)(=O)Nc2cc(N3CCCS3(=O)=O)ccc2C)ccc1F	·	–
O=S(=O)(c1ccccc1)c1cnc2ccc(Cl)cc2c1N1CCCC1	–	–
Cn1c(C(=O)N2CCN(C(=O)c3ccco3)CC2)cc2c(=O)[nH]c3ccccc3c21	18	–
Cc1cc2n(n1)CCCN2C(=O)CCC(=O)NCCCOC(C)C	·	4.3
O=C(NCc1ccco1)c1ccc2c(=O)[nH]c3c(C(=O)NC4CCCC4)sc(=S)n3c2c1	·	16
SMILES	CDC25B CDK2 inh	TAR Tat displ
O=C(c1cnn(-c2ccccc2)c1-n1cccc1)N1CCC(C(=O)N2CCOCC2)CC1	–	–
CC(C)CCNC(=O)c1ccc2c(=O)[nH]c3c(C(=O)NC4CCCC4)sc(=S)n3c2c1	·	8
CCSc1nc2c(c(=O)[nH]1)C(c1ccc(O)c(O)c1)CC(=O)N2 (stereo not drawn)	13.7	22
COc1cc2nc(N3CCN(C(=O)c4ccco4)CC3)nc(N)c2cc1OC	–	–
Cc1sc2ncn(CC(=O)N3CCCC3)c(=O)c2c1S(=O)(=O)N1CCCCC1	–	·
O=C(NCc1ccco1)Nc1ccc2c(c1)CCN2S(=O)(=O)c1ccccc1	·	–
COc1cccc(C2CC(=O)N3CN(Cc4ccco4)CSC3=C2C#N)c1OC (stereo not drawn)	3.37	–
CC(C)(C)NC(=O)c1cccc(N2C(=O)c3cccc([N+](=O)[O-])c3C2=O)c1	–	·
CCC(=O)Nc1nc2nc(C)c(C)c(=O)n2[nH]1	–	–
CC(C)NCC(O)COc1ccc(COCCOC(C)C)cc1 (stereo not drawn)	5.2	–
O=C(NCCCN1CCCC1=O)c1cccn1-c1nnc(N2CCN(C3CCCCC3)CC2)s1	–	–
CCOC(=O)C1CCN(c2ncnc3sc(C(=O)O)c(C)c23)CC1	·	15.9
Cc1oc2c(cc(O)c3ccccc32)c1C(=O)O	8.6	–
COCCCNC(=O)CCC(=O)N1CCCn2nc(C)cc21	·	–
N#CC1=C2SCN(C3CCCC3)CN2C(=O)CC1c1ccc(Cl)cc1 (stereo not drawn)	–	–
CC(=O)N1CCOc2ccc(S(=O)(=O)N3CCC(C(=O)NC4CCC(C)CC4)CC3)cc21 (stereo not drawn)	·	–
Cc1cc(C)cc(NC2c3ccccc3C(=O)N2c2cc(C)ccn2)c1 (stereo not drawn)	–	–
COc1cc(Nc2c(-c3cc(C)c(C)cc3C)c(=O)c2=O)cc(OC)c1	·	–
O=C(CN1C(=O)CSc2cccn2-c2ccccc21)N1CCCC1	·	–
COCCNC(=O)Nc1ccc2nc3c4ccccc4c4ccccc4c3nc2c1	20	·
CN(C)c1ccc(Nc2cc(N3CCOCC3)c3noc4c3c2C(=O)c2ccccc2-4)cc1	–	–
Cc1nc2ccccn2c(=O)c1NC(=O)c1ccc(F)cc1	·	–
CCOc1ccc(-n2nnc3c(sc4nc(C)cc(C)c43)c2=O)cc1	–	–
Cc1ccc(N=C2NC(=O)/C(=C/c3ccc(O)c(Br)c3)S2)cc1Cl	8.77	·
CCc1nnc2sc(COc3ccccc3)nn12	–	–
SMILES	CDC25B CDK2 inh	TAR Tat displ
CC1CC(C)CN(c2cc(NCC(=O)O)c3c4c(onc24)-c2ccccc2C3=O)C1 (stereo not drawn)	12	–
O=C(Nc1ccc(C(=O)N2CCCC2)cc1)C1=CSCCO1	·	–
Cc1cc(C)nc(N2CCN(c3cc(C)nc4c(-c5ccc(F)cc5)cnn34)CC2)n1	–	–
O=C1c2ccccc2-c2onc3c(N4CCOCC4)cc(Nc4ccc5c(c4)OCO5)c1c23	–	–
CCOC(=O)c1csc(-n2nc(CC(C)C)cc2C(F)(F)F)n1	·	–
CCOC(=O)c1nc(N)c(=O)n(-c2ccc(C)cc2)n1	–	·
O=C(NCCO)c1ccc2nc3c4ccccc4c4ccccc4c3nc2c1	8.2	·
O=C(CSc1nnc(-c2cccnc2)o1)NC1CCCC1	–	4.6
C=CCN(CC=C)C(=O)C(C)n1nc(-c2ccc3c(c2)OCCO3)ccc1=O (stereo not drawn)	–	–
Cc1nn(C(C)C(=O)NCc2ccc3c(c2)OCO3)c(=O)c2c1sc1ccccc12 (stereo not drawn)	–	–
Cc1ccc(-c2cc3c4c(C)n(Cc5ccccc5)c(C)c4c(C)nn3c2)o1	–	–
Oc1ccc(Cl)cc1Cc1cc(Cl)ccc1O	·	–
O=[N+]([O-])c1ccccc1-n1cccc1	–	·
O=C(CSc1nc2ncccc2[nH]1)N1CCc2ccccc2C1	15	–
O=C(Nc1cccc2cccnc12)C(=O)Nc1cccc2cccnc12	–	·
O=c1[nH]nc2c3cc(F)ccc3n(Cc3ccccc3)cc1-2	–	3.2
